The panel holds about 83,000 compounds, 20% with a hit somewhere; the sample as a whole holds those more often.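 Single-dose data. Exposure time 48 hours. Values below 10 considered active.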 Active and inactive are the calls of the source.
Legend:
Experiment in all cases: NCI-60 one-dose screen, 48 h (100 = growth as untreated, 0 = no growth, -100 = all killed)
HT29 colon = settings: 10 µM unless noted
SNB-75 CNS = settings: 10 µM unless noted
SNB-19 CNS = settings: 10 µM unless noted
U251 CNS = settings: 10 µM unless noted
PC-3 prostate = settings: 10 µM unless noted
SK-MEL-5 melanoma = settings: 10 µM unless noted
UACC-62 melanoma = settings: 10 µM unless noted
LOX IMVI melanoma = settings: 10 µM unless noted
SK-MEL-28 melanoma = settings: 10 µM
SK-MEL-2 melanoma = settings: 10 µM unless noted
EKVX NSCLC = settings: 10 µM unless noted
SN12C renal = settings: 10 µM unless noted
UO-31 renal = settings: 10 µM unless noted
TK-10 renal = settings: 10 µM unless noted
ACHN renal = settings: 10 µM unless noted
CAKI-1 renal = settings: 10 µM unless noted
A498 renal = settings: 10 µM unless noted
CCRF-CEM leukemia = settings: 10 µM unless noted
MOLT-4 leukemia = settings: 10 µM unless noted
SR leukemia = settings: 10 µM unless noted

Measured: growth

O=C(c1nc2ccccc2[nH]1)C1C(c2ccc([N+](=O)[O-])cc2)C2CC3CCCCC3N2[C@@]12C(=O)Nc1cc(Cl)ccc12 (stereo partly specified)
active: SK-MEL-5 melanoma -57.1% | A498 renal -1.18% | MOLT-4 leukemia 8.23%
inactive: HT29 colon 18.5% | SNB-75 CNS 27.4% | SNB-19 CNS 27.5% | U251 CNS 25.5% | PC-3 prostate 22.3% | UACC-62 melanoma 20.5% | LOX IMVI melanoma 25.1% | SK-MEL-28 melanoma 44.9% | SK-MEL-2 melanoma 48.3% | EKVX NSCLC 16.6% | SN12C renal 34.1% | UO-31 renal 13.1% | TK-10 renal 36.7% | ACHN renal 18.4% | CAKI-1 renal 41.5% | CCRF-CEM leukemia 24.2% | SR leukemia 19.6%

CCN(CC)CCNC(=O)C(Cl)=C1C(Cl)=C(Cl)C(Cl)=C1Cl
active: CAKI-1 renal 6.11%
inactive: HT29 colon 41.3% | SNB-75 CNS 48.4% | SNB-19 CNS 85.5% | U251 CNS 40.8% | PC-3 prostate 56.2% | SK-MEL-5 melanoma 47% | UACC-62 melanoma 55.1% | LOX IMVI melanoma 22.6% | SK-MEL-28 melanoma 72.7% | SK-MEL-2 melanoma 47.6% | EKVX NSCLC 87.8% | SN12C renal 47.8% | UO-31 renal 43.6% | TK-10 renal 59.4% | ACHN renal 48.6% | A498 renal 71.8% | MOLT-4 leukemia 15% | SR leukemia 34.8%

O=C1C(=O)c2c(ccc3ccccc23)-c2ccccc21
active: U251 CNS 1.64% | PC-3 prostate 5.79% | SK-MEL-5 melanoma -69.9% | UACC-62 melanoma -25.2% | LOX IMVI melanoma -33.2% | SK-MEL-28 melanoma 3.64% | SK-MEL-2 melanoma -68.8% | SN12C renal -38.6% | UO-31 renal -32.4% | ACHN renal 1.97% | CAKI-1 renal -17% | MOLT-4 leukemia -31.3% | SR leukemia 5.07%
inactive: HT29 colon 61.5% | SNB-75 CNS 26.2% | SNB-19 CNS 18.9% | EKVX NSCLC 100% | TK-10 renal 14.7% | A498 renal 108%

N#C/C(=C\c1c(-c2ccccc2)[nH]c2ccccc12)S(=O)(=O)c1ccccc1
inactive: HT29 colon 18.3% | SNB-75 CNS 12.4% | SNB-19 CNS 40.3% | U251 CNS 33.4% | SK-MEL-5 melanoma 11.6% | UACC-62 melanoma 34.3% | LOX IMVI melanoma 42.7% | SK-MEL-28 melanoma 52.4% | SK-MEL-2 melanoma 46.6% | EKVX NSCLC 61.7% | SN12C renal 54% | UO-31 renal 51.2% | TK-10 renal 69.4% | ACHN renal 59.4% | CAKI-1 renal 41.5% | A498 renal 24.2% | MOLT-4 leukemia 33.7% | SR leukemia 17.9%
active: PC-3 prostate 5.37%

CNCCNc1nc2ccccc2c2c(=O)c3cccc(C)c3sc12
inactive: SNB-75 CNS 38.4% | SNB-19 CNS 53.2% | U251 CNS 25.4% | PC-3 prostate 41.4% | SK-MEL-5 melanoma 46.3% | UACC-62 melanoma 42% | SK-MEL-2 melanoma 91.4% | EKVX NSCLC 46.4% | SN12C renal 32.5% | UO-31 renal 29.6% | TK-10 renal 41.7% | CAKI-1 renal 17.9% | CCRF-CEM leukemia 21%
active: HT29 colon -25.6% | LOX IMVI melanoma -85.6% | SK-MEL-28 melanoma -60.1% | ACHN renal -29.9% | MOLT-4 leukemia -29.5% | SR leukemia -29.9%

COc1ccccc1C1=C(Br)C(=O)c2nc(C)ccc2C1=O
inactive: HT29 colon 101% | SNB-75 CNS 94.4% | SNB-19 CNS 101% | U251 CNS 102% | PC-3 prostate 101% | SK-MEL-5 melanoma 100% | UACC-62 melanoma 88.9% | LOX IMVI melanoma 97.1% | SK-MEL-28 melanoma 104% | SK-MEL-2 melanoma 97.2% | EKVX NSCLC 99.5% | SN12C renal 92.4% | UO-31 renal 77.2% | TK-10 renal 101% | ACHN renal 19.9% | CAKI-1 renal 98.4% | CCRF-CEM leukemia 92% | MOLT-4 leukemia 117% | SR leukemia 105%

COc1cc(C(=O)Nc2ccc(-c3nc4ccccc4[nH]3)cc2)cc(OC)c1OC
inactive: HT29 colon 14.8% | SNB-75 CNS 42.9% | SNB-19 CNS 53.8% | U251 CNS 25% | PC-3 prostate 52.5% | SK-MEL-5 melanoma 65.7% | UACC-62 melanoma 47.2% | LOX IMVI melanoma 36% | SK-MEL-28 melanoma 50% | SK-MEL-2 melanoma 105% | SN12C renal 45.4% | UO-31 renal 49.5% | TK-10 renal 60.1% | ACHN renal 61.9% | CAKI-1 renal 55.9% | A498 renal 37.6% | CCRF-CEM leukemia 36.5% | MOLT-4 leukemia 41.3% | SR leukemia 10.1%

Cc1ccc(NCCNCC(O)CO)c2c(=O)c3ccccc3sc12 (stereo unspecified)
active: HT29 colon -61.1% | U251 CNS 9.2% | SK-MEL-5 melanoma -81% | UACC-62 melanoma -49.9% | LOX IMVI melanoma -95.2% | SK-MEL-28 melanoma 1.81% | UO-31 renal -24% | ACHN renal -46.3% | MOLT-4 leukemia 9.37% | SR leukemia -9.74%
inactive: SNB-75 CNS 44.6% | SNB-19 CNS 26.3% | PC-3 prostate 13.6% | SK-MEL-2 melanoma 75.8% | EKVX NSCLC 43.3% | SN12C renal 19.7% | CAKI-1 renal 39.2% | A498 renal 43.2% | CCRF-CEM leukemia 22.2%

Cc1ccc2sc3c(NCCCNCCO)nc4ccccc4c3c(=O)c2c1
active: HT29 colon -65% | U251 CNS -39.5% | UACC-62 melanoma -25.3% | LOX IMVI melanoma -27.3% | ACHN renal 6.81% | MOLT-4 leukemia -39.3% | SR leukemia 2.94%
inactive: SNB-75 CNS 33.3% | SNB-19 CNS 68.5% | PC-3 prostate 39.3% | SK-MEL-5 melanoma 85.6% | SK-MEL-28 melanoma 79.8% | SK-MEL-2 melanoma 90.8% | EKVX NSCLC 57.3% | UO-31 renal 48.6% | TK-10 renal 66.9% | CAKI-1 renal 56.7% | A498 renal 65.8% | CCRF-CEM leukemia 10.8%

CCN1C(=O)N(CC)C2Nn3c(s/c(=C\c4ccccc4F)c3=O)=NC21 (stereo unspecified)
inactive: HT29 colon 17.4% | SNB-75 CNS 55.1% | SNB-19 CNS 45.5% | U251 CNS 26.1% | PC-3 prostate 39.6% | SK-MEL-5 melanoma 33.9% | UACC-62 melanoma 36.7% | LOX IMVI melanoma 44.3% | SK-MEL-28 melanoma 54.2% | SK-MEL-2 melanoma 52.8% | EKVX NSCLC 38.4% | UO-31 renal 65.8% | TK-10 renal 87.2% | ACHN renal 50.8% | CAKI-1 renal 48.1% | A498 renal 43.3% | CCRF-CEM leukemia 34.1% | MOLT-4 leukemia 44% | SR leukemia 24.5%

CCCC(=O)CC(C)=O.CCCC(=O)CC(C)=O.[Cu]
inactive: HT29 colon 94.9% | SNB-75 CNS 116% | SNB-19 CNS 110% | U251 CNS 99.9% | PC-3 prostate 76.3% | SK-MEL-5 melanoma 103% | UACC-62 melanoma 105% | LOX IMVI melanoma 86.5% | SK-MEL-28 melanoma 106% | SK-MEL-2 melanoma 113% | EKVX NSCLC 106% | SN12C renal 110% | UO-31 renal 102% | ACHN renal 105% | CAKI-1 renal 103% | A498 renal 122% | CCRF-CEM leukemia 107% | MOLT-4 leukemia 99.2% | SR leukemia 85.6%

CC/C(=C(\CC)c1ccc(OCC[N+](C)(C)C)cc1)c1ccc(OC)cc1
inactive: HT29 colon 39.5% | SNB-75 CNS 31.2% | SNB-19 CNS 27.1% | U251 CNS 21.6% | PC-3 prostate 41.6% | SK-MEL-5 melanoma 44.1% | UACC-62 melanoma 42.2% | LOX IMVI melanoma 73.2% | SK-MEL-28 melanoma 76.7% | SK-MEL-2 melanoma 98.8% | EKVX NSCLC 95.6% | SN12C renal 51.1% | UO-31 renal 98.2% | ACHN renal 98% | CAKI-1 renal 104% | A498 renal 53% | CCRF-CEM leukemia 60.1% | MOLT-4 leukemia 65% | SR leukemia 69.3%

COC(=O)C1=C(C)NC(C)=C(C(=O)OC)C(N2C(=O)CCC2=O)C1 (stereo unspecified)
inactive: HT29 colon 98.5% | SNB-75 CNS 77.3% | SNB-19 CNS 99.9% | U251 CNS 87.7% | PC-3 prostate 84.6% | SK-MEL-5 melanoma 102% | UACC-62 melanoma 83.8% | LOX IMVI melanoma 82.4% | SK-MEL-28 melanoma 95.5% | SK-MEL-2 melanoma 99.1% | SN12C renal 88.7% | UO-31 renal 81.9% | TK-10 renal 123% | ACHN renal 99% | CAKI-1 renal 92.6% | A498 renal 109% | CCRF-CEM leukemia 35.3% | MOLT-4 leukemia 78.1% | SR leukemia 37.3%

CCCCOCc1cc(CN2CCN(C)CC2)c(O)c2ncccc12
inactive: HT29 colon 96% | SNB-75 CNS 68.2% | SNB-19 CNS 48.6% | U251 CNS 27.8% | PC-3 prostate 34.3% | SK-MEL-5 melanoma 50.6% | UACC-62 melanoma 53% | LOX IMVI melanoma 35.9% | SK-MEL-28 melanoma 74.7% | SK-MEL-2 melanoma 97.7% | EKVX NSCLC 38.4% | SN12C renal 62% | UO-31 renal 21.3% | ACHN renal 27.9% | CAKI-1 renal 19.5% | A498 renal 70.1% | CCRF-CEM leukemia 31.8% | MOLT-4 leukemia 60.6% | SR leukemia 35.9%

COc1cc(/C=C2\CN(C)C/C(=C\c3cc(CN4CCCCC4)c(O)c(OC)c3)C2=O)cc(CN2CCCCC2)c1O
active: HT29 colon 3.56% | LOX IMVI melanoma 5.17%
inactive: SNB-75 CNS 66.9% | SNB-19 CNS 70.9% | U251 CNS 15% | PC-3 prostate 32.7% | SK-MEL-5 melanoma 70.6% | UACC-62 melanoma 60.6% | SK-MEL-28 melanoma 93.5% | SK-MEL-2 melanoma 73.2% | EKVX NSCLC 46% | UO-31 renal 57% | TK-10 renal 57.6% | ACHN renal 39% | CAKI-1 renal 55.9% | A498 renal 71.1% | CCRF-CEM leukemia 19.9% | MOLT-4 leukemia 16.5% | SR leukemia 28.5%

Source: PubChem BioAssay (NCI)
